# Experimental data published in PubChem BioAssay (NCI).
# The panel holds about 83,000 compounds, 20% with a hit somewhere; the sample as a whole holds those more often.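 Values shown are percent growth following 48 h exposure of cells in 96-well plates to a single concentration of compound; below 10 was considered active.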 Values without a mark were called inactive. Activity calls are given as the source filed them.
# Assays:
# Assay in all cases: NCI-60 one-dose screen, 48 h (100 = growth as untreated, 0 = no growth, -100 = all killed)
# Settings in all cases: 10 µM unless noted
# [1] = tested on: T-47D breast
# [2] = tested on: BT-549 breast
# [3] = tested on: MDA-MB-435 melanoma
# [4] = tested on: SW-620 colon
# [5] = tested on: MCF7 breast
# [6] = tested on: HCT-116 colon
# [7] = tested on: HCC-2998 colon
SMILES,growth [1],growth [2],growth [3],growth [4],growth [5],growth [6],growth [7]
COc1ccc(OC)c2c1CCC1(C2)NC(=O)NC1=O (stereo not drawn),109%,114%,95.9%,103%,92.4%,107%,106%
CCOC(=O)c1sc(NC(=O)COc2ccc(/C=C3\CCc4cc(OC)ccc4C3=O)cc2)nc1C,86.6%,51.8%,87.1%,99.5%,112%,105%,104%
CC(=O)/C(=C/c1ccc(Cl)cc1)C(=O)c1ccccc1,83%,97.4%,61.4%,61.3%,53.1%,66%,99.2%
CC(C)CNc1nc(N=[N+]=[N-])nc(NCC(C)C)n1,48.6% [100 µM],56.9% [100 µM],55.6% [100 µM],81.9% [100 µM],52.4% [100 µM],42.9% [100 µM],79.4% [100 µM]
O=C1CNc2cc(Cl)ccc2N1,99.5%,97.7%,114%,105%,102%,104%,104%
c1ccc(CN=C(NCc2ccccc2)NCc2ccccc2)cc1,26.3%,82.2%,66.9%,77.3%,36.5%,46.4%,
N#Cc1c(-c2ccccc2)cc(-c2ccccc2)n(CCCCC(=O)O)c1=O,103%,91%,59.4%,90.9%,78.2%,93.3%,95.6%
COP(=O)(OC)C(c1ccccc1)(c1ccccc1)c1ccccc1,88.8%,117%,91.2%,98.1%,103%,73.1%,114%
COc1cc(/C=C/C(=O)CC(=O)/C=C/c2ccc(OC(=O)CCNC34CC5CC(CC(C5)C3)C4)c(OC)c2)ccc1OC(=O)CCNC12CC3CC(CC(C3)C1)C2,50.8%,-10.7% (active),-31.2% (active),8.69% (active),17.8%,-0.854% (active),34.1%
COc1cc(/C=C/C(=O)C(C(=O)/C=C/c2ccc(OC(=O)CCNc3nnc(C)s3)c(OC)c2)C(=O)CCNc2nnc(C)s2)ccc1OC(=O)CCNc1nnc(C)s1,41.4%,-44% (active),-27.5% (active),-19.5% (active),8.2% (active),-31.6% (active),-46.7% (active)
Cc1cc(Cl)ccc1Nc1nc(C(F)(F)F)ccc1C(=O)N/N=C/c1ccc(Cl)cc1,-0.161% (active),-7.4% (active),37.1%,9.53% (active),2.27% (active),-38.8% (active),-13.3% (active)
CCCCCCCCCCCCC1CCCC(C)C1 (stereo not drawn),96.4%,102%,104%,101%,93.6%,94.9%,97.7%
CCCCCc1c(C)[nH]c(/C=C2\N=C(c3ccc[nH]3)C=C2OCc2ccccc2)c1C,-77.7% [100 µM] (active),-94.6% [100 µM] (active),-93.9% [100 µM] (active),-34.7% [100 µM] (active),-73% [100 µM] (active),-94.7% [100 µM] (active),-87.8% [100 µM] (active)
COc1cc(-c2n[nH]nc2-c2ccccn2)cc(OC)c1OC,87.2%,117%,106%,106%,96.2%,104%,105%
O=CN1N=C(c2ccc(Cl)cc2)CC1c1cccc(Nc2ccnc3cc(Cl)ccc23)c1 (stereo not drawn),11.8%,7.26% (active),4.68% (active),27%,11.3%,7.72% (active),40.9%
COc1ccc(CCN2C(=O)CCC3=C2CCCC3=O)cc1OC,104%,104%,103%,107%,92.6%,100%,103%
Cc1ccc(OCC(=O)Nc2ccc(Oc3ccccc3)cc2)c([N+](=O)[O-])n1,23.4%,98.5%,96.7%,96.8%,58.3%,69.8%,81.1%
O=C1/C(=C\c2coc3ccccc3c2=O)c2ccccc2N1c1c(Cl)cccc1Cl,30%,41.1%,14.5%,35%,31.6%,35.6%,53%

SMILES,growth [1],growth [2],growth [3],growth [4],growth [5],growth [6],growth [7]
COc1ccc(C2CC(c3ccc(Nc4ccnc5cc(Cl)ccc45)cc3)=NN2C(C)=O)cc1 (stereo not drawn),40%,68.5%,23%,87.2%,55.7%,61.3%,70%
CC(NC(N)=S)c1ccccc1 (stereo not drawn),89.6%,118%,106%,98.7%,94.5%,107%,
O=C(COc1cccc(/C=C2\Oc3ccc4ccccc4c3C2=O)c1)c1ccc(Cl)cc1,62.6%,3.5% (active),96.1%,36%,63.9%,41.7%,87.5%
CN1CCN(CCCCCN=c2cc3c(=O)n(CCCCCN4CCN(C)CC4)c(=O)c4c(NCCCCCN5CCN(C)CC5)cc5c(O)n(CCCCCN6CCN(C)CC6)c(=O)c2c5c4-3)CC1,16.5%,11.4%,-41.5% (active),21.9%,-6.01% (active),2.16% (active),29.1%
N#CSCC1CC(O)(c2ccccc2)C(c2ccccc2)C(c2ccc(Cl)cc2)O1 (stereo not drawn),-35.3% (active),-57.8% (active),-65.2% (active),-76.2% (active),-51.5% (active),-92.9% (active),-86.2% (active)
Cc1ccc(/C=C(/C#N)n2nnc3ncccc32)cc1,5.39% (active),11.3%,-52.9% (active),9.59% (active),14.5%,4.5% (active),15.7%
C1CCC(C(CC2CCCCN2)C2CCCCC2)CC1 (stereo not drawn),-48.9% (active),41.1%,-73.8% (active),-84.6% (active),-62.6% (active),-94.1% (active),-90.6% (active)
c1ccc(N2c3nc4ccccc4cc3Sc3cc4ccccc4nc32)nc1,82.6%,93.2%,115%,90.8%,74%,98.5%,113%
N#Cc1c(-c2ccccc2)cc(-c2ccccc2)n(CCCCCCC(=O)O)c1=O,91.1%,101%,102%,103%,67.9%,98.5%,111%
CCOC1Oc2ccccc2C(=O)/C1=N/c1nccs1 (stereo not drawn),66.5%,77.1%,104%,87.1%,79.1%,92.9%,99.7%
COC(=O)Nc1ccc2ccc3c(NC(=O)OC)ccc4ccc1c2c43 (tested in a mixture with another compound),49.6%,63.2%,-22.3% (active),39.4%,31.4%,21.7%,57.9%
Cc1ccc(S(=O)(=O)NCCN2c3nc4ccccc4cc3Sc3cc4ccccc4nc32)cc1,62.5%,46.2%,105%,87.7%,69%,70.5%,86.3%
O=C(O)CCC(=O)OC[C@@H](NC(=O)C(Cl)Cl)[C@H](O)c1ccc([N+](=O)[O-])cc1,95%,89.6%,101%,108%,97.2%,92.3%,100%
COc1ccc(C(=O)COc2cccc(/C=C3\CSc4ccc(Cl)cc4C3=O)c2)cc1,70.4%,42.5%,93.2%,-65.9% (active),-11.8% (active),53.9%,95.2%
CCCCCc1c(C)[nH]c(/C=C2\N=C(c3ccc[nH]3)C=C2Oc2ccccc2)c1C,-61.1% [100 µM] (active),-97.1% [100 µM] (active),-34.4% [100 µM] (active),-54% [100 µM] (active),-100% [100 µM] (active),-4.84% [100 µM] (active),-91.6% [100 µM] (active)
CC1CC=CCC1C1OCC(C)(C)CO1 (stereo not drawn),75.3%,99.9%,105%,102%,101%,97.5%,113%
CC(C)C[C@H](NC(=O)/C=C/Cn1ccc2ccccc2c1=O)B(O)O,17.6%,27.9%,-44.3% (active),24.6%,26.5%,16.2%,62.5%
